Most compounds without a hit are left out; they make up all but 1.7% or so of the library.
HEK293 tox = cytotoxic in the GLP-1 receptor inverse agonist counter-screen; Potency, µM (highest dose often 38.3 µM), without a hit: at the top dose activity change, negative = inhibition, most hits filed as inhibitors; 410,000 compounds, 0.13% hits; AID 624418; HEK293 cAMP-luciferase reporter cells, luminescence, 24 h;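 also: loss of luciferase light is scored as toxicity; % is scaled to controls: 0 for no effect and ±100 for the full control effect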
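Cells in DMEM/10% Nu serum/1% pen-strep, 1536-well format. Pre-incubated 12 h, dosed with 23 nL compound, incubated a further 24 h. Luciferase detection, 12 min at room temp, luminescence.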
GLP-1R inv ag = acts as inverse agonist at human GLP-1 receptor; 410,000 compounds, 1.6% hits; HEK293 GLP-1R CRE-luciferase, luminescence, 24 h; GLP-1R form is constitutively active; P43220; Potency, µM (doses to about 38.3 µM), for the others: top-dose activity change, negative = inhibition, usual class: inhibitors; AID 624417; also: % is scaled to controls: 0 for no effect and ±100 for the full control effect; nearly all actives have a fitted effect of over 55% in size
Target sequence (P43220 whole entry, looked up): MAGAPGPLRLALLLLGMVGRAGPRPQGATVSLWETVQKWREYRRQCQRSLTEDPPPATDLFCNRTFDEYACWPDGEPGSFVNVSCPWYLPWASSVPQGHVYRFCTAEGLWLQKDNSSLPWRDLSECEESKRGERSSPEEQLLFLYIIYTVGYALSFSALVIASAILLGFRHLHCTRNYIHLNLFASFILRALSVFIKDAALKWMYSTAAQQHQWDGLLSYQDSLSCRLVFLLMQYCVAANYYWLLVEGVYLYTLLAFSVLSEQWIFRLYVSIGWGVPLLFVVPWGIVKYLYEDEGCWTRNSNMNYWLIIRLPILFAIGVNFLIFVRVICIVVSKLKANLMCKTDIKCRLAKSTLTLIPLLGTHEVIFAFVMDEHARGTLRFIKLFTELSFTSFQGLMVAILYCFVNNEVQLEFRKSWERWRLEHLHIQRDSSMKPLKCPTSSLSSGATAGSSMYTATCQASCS
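Stable HEK293 clone (constitutively active GLP-1R + cAMP-response luciferase); 200 cells/uL plated, 12 h pre-culture, compound 24 hr, 37 deg C/5% CO2; detection reagent 12 min RT; luminescence.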
PTHR1 ag = PTHR1 (human) receptor agonism; HEK293 GP2 PTHR1 cells, GloSensor cAMP luminescence, 1 h; Potency, µM (series often up to 115 µM), inactives show at the highest dose activation, most hits filed as activators; 410,000 compounds, 0.075% hits; also: nearly all actives have a fitted effect of over 55% in size
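HEK-293-derived GP2 cells expressing PTHR1 and a GloSensor cAMP reporter, 3,000/well, plated overnight, given luciferin plus IBMX (each 0.5 mM as added) for 1 h at 37 °C, then compound for 1 h at 37 °C. Luminescence was read after 15 min at room temperature.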
GLP1R ag = GLP-1 receptor (human) agonism; P43220; HEK293 GLP-1R CRE-luciferase, luminescence, 4-6 h; cells express a hypersensitive GLP-1R form; Potency, µM (series often up to 45.6 µM), without a hit: at the highest dose activation, usual class: activators; 380,000 compounds, 0.007% hits; AID 624172; also: % of control where 0% means no effect
* hit, by the source's call; i = inactive; ? = inconclusive; / = no result shown; [ ] = dose if it differs, or a comment. Calls follow the shape of the dose curve; as a rule, active = well fitted curve in the direction sought with a large enough effect; inconclusive = small, poorly fitted or top-dose-only effect, or another doubt; inactive = no such curve, though single readings can be large; an effect the other way counts as inactive or inconclusive. Potency is read from the fitted curve at half-maximal effect.

SMILES	HEK293 tox	GLP-1R inv ag	PTHR1 ag	GLP1R ag
COc1ccc(NCc2cc3cc4c(cc3n(CC(=O)Nc3ccccc3)c2=O)OCO4)cc1	-9%	-2%	-18%	/
COc1ccc(NC(=O)C2CCN(S(=O)(=O)c3cc(-c4noc(C)n4)ccc3C)CC2)cc1	-3%	11%	-28%	/
CCSc1nnc(NC(=O)NC(C)(C(F)(F)F)C(F)(F)F)s1	-22%	10µM*	-29%	-1%
Nc1nc(N)c2cc(Sc3ccc4ccccc4c3)ccc2n1	?	10µM*	-34%	-8%
CN1C(=O)c2ccccc2Sc2ccc(NC(=O)NCc3cccc(Cl)c3)cc21	-26%	?	-38%	/
Cc1cc(C)cc(-n2ccnc2SCC(=O)Nc2ccc3c(c2)OCO3)c1	17%	?	i	10%
CCc1ccc(CN2CCC(n3nccc3NC(=O)c3ccccc3C)CC2)cc1	?	5.6µM*	-71%	2%
Cc1nc(Nc2nc(CSc3nc4ccccc4[nH]3)cc(=O)[nH]2)nc2ccccc12	?	1.1µM*	i	-4%
Fc1ccc(C2CC(c3ccco3)=NN2c2ccccc2)cc1 (stereo not given)	110%	6.3µM*	-14%	1%
CCOC(=O)c1cc(-c2ccc(OC)cc2)n(CCC(=O)NC2CCCCC2)c1C	16%	?	-2%	/
CCOc1ccc(OCCCC(=O)N(C)CC(=O)Nc2ccccc2Br)cc1	-2%	-24%	-38%	0%
CCOC(=O)c1ccc(N2C(=O)c3n[nH]c(-c4ccco4)c3C2c2cccc(O)c2)cc1 (stereo not given)	?	?	-26%	-5%
Cc1ccccc1CNC(=O)c1cc2cccc3c2n1CC(C)S3 (stereo not given)	0%	10µM*	i	/
CSc1ccc(CCNC(=O)C(C)n2nc(C)c3sc4ccccc4c3c2=O)cc1 (stereo not given)	3%	2%	i	/
CC1=CC2=NC(=O)/C(=C\c3cccn3CCOc3cccc(C)c3)C(=N)N2O1	-4%	10µM*	-21%	9%
COc1ccc(N(CCC(=O)Nc2ccccc2F)S(=O)(=O)c2ccc(C)cc2C)cc1	-1%	10µM*	-10%	5%
COc1ccc(/C=N/Nc2nc(Nc3ccccc3)nc(N3CCCCC3)n2)c(OC)c1	5µM*	?	-24%	3%
COc1cccc(NC(=O)Cc2csc(NC(=O)Nc3ccccc3OC)n2)c1	?	10µM*	-5%	-1%
COc1ccc(-c2noc(CCC(=O)Nc3ccc(C(F)(F)F)cc3)n2)cc1	-7%	?	-31%	-1%
COc1cccc(C(C(=O)NC2CCCC2)N2CCN(c3cc(C)ccc3C)CC2)c1OC (stereo not given)	-8%	8.9µM*	i	/
COc1cccc(CNC(=O)c2ccc(NC(=O)N3CC(C)Sc4ccccc43)cc2)c1 (stereo not given)	-11%	?	i	/
COc1ccccc1CNc1nccn(-c2ccccc2)c1=O	11%	17%	i	0%
O=C(O)[C@H](Cc1ccccc1)NC(=O)C(c1ccccc1)(c1ccccc1)c1ccccc1	0%	10µM*	-7%	-4%
CCc1ccc(NC(=O)CCn2c(-c3ccc(OC)cc3)cc(C(C)=O)c2C)cc1	-19%	-9%	-18%	/
COc1cc(/C=N/NS(=O)(=O)c2ccc(C)cc2)ccc1OCc1ccc(C(=O)O)cc1	-10%	2.8µM*	-30%	-8%
SMILES	HEK293 tox	GLP-1R inv ag	PTHR1 ag	GLP1R ag
CC1=C(c2ccc(C)cc2)S(=O)(=O)NC1=NCc1cccc(F)c1	0%	-7%	i	/
Cc1ccc(OCCSc2nc(-c3ccccc3C)nc3cc(=O)[nH]n23)cc1Cl	-12%	?	i	/
COCCCNC(=O)Cn1c(=O)n(-c2cccc(C)c2)c(=O)c2c1c1cc(C)ccc1n2C	-19%	-2%	i	/
Cc1ccc(SCC(=O)Nc2ccccc2N2CCOCC2)cc1	3%	7.9µM*	i	11%
Cc1nc2sccn2c(=O)c1S(=O)(=O)NCC1CCN(Cc2ccc(Cl)cc2)CC1	-2%	10µM*	-8%	13%
CCN(CC)C(C(=O)Nc1ccc(C(C)C)cc1)c1ccc2c(c1)OCO2 (stereo not given)	?	7.1µM*	-5%	0%
O=C(c1ccc(Cl)c(S(=O)(=O)N2CCc3ccccc32)c1)N1CCN(c2ccccc2O)CC1	-9%	?	-35%	-14%
COc1cc(OC)cc(-c2c(-c3ccc(F)cc3)c3cc(-c4cccc5[nH]ccc45)ccc3n2C)c1	9%	5.6µM*	-30%	-5%
O=C(NCCCn1ccnc1)c1ccc(N2CCCCCC2)c([N+](=O)[O-])c1	-1%	5µM*	i	15%
CCOC(=O)Nc1ccc2c(c1)C(=NO)c1ccccc1-2	-39%	?	-9%	6%
Cc1c(N2C(=O)/C(=C/c3ccccc3)SC2=S)c(=O)n(-c2ccccc2)n1C	-22%	?	i	-13%
CCc1ccc(-c2nn(CC(=O)NC3CCCC3)c3c2cnc2ccc(F)cc23)cc1	-13%	23%	-12%	/
O=C1[C@@H]2Cc3c([nH]c4ccccc34)C(c3ccccc3)N2C(=O)CN1C1CCN(Cc2ccccc2)CC1 (stereo not given in full)	?	2.2µM*	-8%	0%
CCN1/C(=C/c2ccc3ccccc3[n+]2CCCS(=O)(=O)[O-])C=Cc2cc(C)ccc21	?	?	1%	-1%
C/C(=N\NC(=O)c1n[nH]c2c1CCC2)c1ccco1	13%	1.8µM*	-24%	-6%
CCCSc1ncc(Cl)c(C(=O)N(Cc2ccc(Cl)cc2)Cc2ccco2)n1	-15%	-79%	-38%	/
Cc1cccc(C)c1OCCCCN1CCNCC1	-2%	?	-16%	6%
Fc1ccc(-n2ncc3c(NCCC4=CCCCC4)ncnc32)cc1	-3%	17%	-5%	/
N#CCSc1nc2c(c(=O)n1Cc1ccco1)C1(CCCC1)Cc1ccccc1-2	-12%	5.6µM*	-55%[57.5 µM]	7%
C/C=C/c1ccc(OCC(O)CN2CCCCC2CC)c(OC)c1 (stereo not given)	1%	13µM*	i	-1%
C=CCc1cc(Cl)ccc1OCCOCCN(C)C	1%	7.1µM*	i	-2%
Cc1ccc(NC(=O)COC(=O)c2c(-c3ccccc3)noc2C)cc1	-9%	10µM*	-43%	11%
CC(CCc1ccccc1)NC(=O)Cc1ccc([N+](=O)[O-])cc1 (stereo not given)	4%	-26%	i	-4%
CCN1CCN(c2cc(C)c3cc(NC(=O)c4ccc5c(c4)OCO5)ccc3n2)CC1	?	10%	-6%	-1%
Cc1nn(-c2ccc(Br)cc2)c(=O)c2ccccc12	0%	?	i	10%

Screens (PubChem)
